Over roughly 4,100 sequences, “arbitrary fluorescence units” has its median near 780; the highest 2% begin near 22,000. This excerpt belongs to a sample that is enriched for the highest values.

This test deals with T1, ETS1 (UniProt P14921).
T1 sequence: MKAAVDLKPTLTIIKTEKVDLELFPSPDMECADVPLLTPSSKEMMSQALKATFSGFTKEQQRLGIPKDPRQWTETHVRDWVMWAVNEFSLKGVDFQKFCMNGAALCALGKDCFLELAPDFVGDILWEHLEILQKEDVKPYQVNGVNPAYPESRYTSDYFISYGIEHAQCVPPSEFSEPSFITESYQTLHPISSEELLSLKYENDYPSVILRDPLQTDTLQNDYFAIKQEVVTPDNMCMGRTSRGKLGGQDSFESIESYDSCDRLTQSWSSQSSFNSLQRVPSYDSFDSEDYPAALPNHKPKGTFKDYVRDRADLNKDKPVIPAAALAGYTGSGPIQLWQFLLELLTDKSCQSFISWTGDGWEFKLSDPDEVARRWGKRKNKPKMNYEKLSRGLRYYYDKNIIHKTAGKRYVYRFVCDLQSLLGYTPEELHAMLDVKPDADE
The test is described as follows: ETS1 binding intensity (PBM fluorescence), ETS1 alone (arbitrary fluorescence units); higher = stronger binding. Particulars: ETS1 concentration 1 nM; RUNX1 concentration 0 nM. Summed up:
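Double-stranded Agilent 4 × 180k arrays held 36-bp genomic probes whose RUNX1 partner site was mutated, and these were incubated with 1 nM full-length recombinant human ETS1 in the absence of RUNX1 under standard PBM protocols. Bound protein was labelled with anti-ETS1 antibody (Cell Signaling Technology 14069) plus an Alexa488-conjugated secondary and read on a GenePix 4400A, with four spots printed per sequence. Binding level is reported as raw spot fluorescence intensity summarised over replicate spots.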
The sequence TTTATCCTTATTTCCTGGCTTCGCCTACAAGCACAG showed an ETS1 binding intensity of 5090. For CCCACCTCGGCCCACGCCGAGCGTGGCGGAACAGCT, the ETS1 binding intensity worked out at 385. For TGCTTCCGGCGGGCGCTTGCTCCCCGAGGTCGGCAA the value was 24800. GTGGGGCGGGCTTCCGGCGCTCCCACCGTGAGCCGA: the ETS1 binding intensity is 8140. AGCTTCCTGTTTGGCCTTGCTGATGTCACCCCATTA displayed an ETS1 binding intensity of 27600. For ACCAAGTTTCGGGCAGGATCTTCCTGTAGTTTGCCT the value was 566; for CCTGCTGTGACTTCGGCTGTTTTCCTGGCCTGTGAG, 387. Turning to CGGGCACGTCCTACGGCAGCAACGTCCGCCGCGCCG, the ETS1 binding intensity came to 540.

Consider CACCTGACTACAAGGCACACGAACATCCTTATCACA, for which the ETS1 binding intensity came to 655.

As for TACAGCTTCCTTCACCCCACTTGGGGCCTGGGTTAC, the ETS1 binding intensity was 1140.

Take TTCACGCTCCGTAAGCTCGCTCCTTCCGGGACGCAG: the ETS1 binding intensity is 643.

Regarding TCCTGGCTGCCCCCAAGGCCAGGAAGAGCGAAAACA, the ETS1 binding intensity was 434. TGGGGCCTTGTTATCACAGCACTTCCTGTTTGCTTT showed an ETS1 binding intensity of 7990. The sequence TTCTGCTACATCCTGCCCACTCCCTGTGACTTCCAC displayed an ETS1 binding intensity of 9350.

TGTCATCCCGGAAACTGATAACAAGACCTCGAGTCA registered an ETS1 binding intensity of 4740.

In the case of CACTTCCTGTCAAAGCCAGTTCCTTAGCCGCTTAGG, the ETS1 binding intensity was 45000. In the case of TCTCCCTGCCCGCGAGTCAAAGCCACTTCCTTTTCC, the ETS1 binding intensity was determined as 917.

Regarding TGGCCTCTTCGGCCCTGGCCTTGACTTCCTTTCCTC, the ETS1 binding intensity is 362. For TTTCCACTTCCTGTTCTACTTGGGGCTACTGACTCA the value was 25500; for TTCTCTGGGGACAATTAGGGTTTCTGGGTTTCCTGA, 457. Take CTCTGCTTCCTGTCTTTGAATGCCTCTGTGATTTTC: the ETS1 binding intensity is 13400.

AAGGTCGAGGTCTCGGCTTCCCCGGAACTTTTTGCT gave an ETS1 binding intensity of 295. CACCCAAGGATATGCTTTTTTTTGGCAAGTCACATC showed an ETS1 binding intensity of 604. CTGAAACAGGAAACAGACAAAGTCACAAGGTTCGCA gave an ETS1 binding intensity of 5430. For CCTGGGGGGCCGGAAGCCCCGCTTCGGCCCCAGCCC, the ETS1 binding intensity was determined as 2820. Under GAAGGGAGGAAGCCTGAGAACTGTTGTCTCCTGAAG stands 424; under AAAGCATTTCCTGCCTTGACTTAACTACAAGACAGG, 25700. In the case of TTGGCCTGGGCTCTGGGCCACTTCCTGTGCTCTCCA, the ETS1 binding intensity is 5490.

On to CACGGTCTTTGCCGCTCAGCTTCCCGGAGTCCGCGC, for which the ETS1 binding intensity was determined as 458. The sequence GACTTCCTGTTGAAGATTGGCCTCTTCGGTAGCACA had an ETS1 binding intensity of 44600. The sequence CTTGACTTAACTACAAGACAGGATGGGTTGATGAAG came in with an ETS1 binding intensity of 426.

In the case of CGTACGCGCACTTCCGGTCTTTGTGACTTGCAGCTC, the ETS1 binding intensity was 38700. For CTCCAAGCCCAGAGAGCACCCCTTCCTGCCCGGACA the value was 737.

For the origin of these results see the supplement of paper PMC10681739.
